Gal4-VP16 FLuc – VP16 counterscreen qHTS for inhibitors of ROR gamma transcriptional activity | Drosophila S2 Gal4-VP16 UAS-luciferase, luminescence, 20 h | Potency, µM (series often up to 53.6 µM), for the others: top-dose activity, negative = inhibition, usual class: inhibitors | 3.5% of 310,000 active;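 further: Gal4-VP16 expression switched on by copper sulfate through the metallothionein promoter; potency means the concentration at half of the fitted maximal effect; on the % scale 0 is the no-effect control and ±100 the full control effect; nearly all actives have a fitted effect of over 50% in size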
Giardia killer – Small Molecules that selectively kill Giardia lamblia: qHTS | Giardia lamblia trophozoite viability | activity change, % at 7.66 µM, hits read low | 0.15% of 340,000 active; in the data active means activity change below about -80%; inconclusive means between about -30% and that limit;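 further: parasites exposed to compound for two days anaerobically before the ATP read; on the % scale 0 is the no-effect control and ±100 the full control effect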
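ATP-content bioluminescence gauges trophozoite survival. Cells (100/well) receive compound and incubate anaerobically for 48 hrs at 37 deg C; detection reagent follows for 15-30 min at room temperature.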
BRCA1 expr up – qHTS Assay to Identify Small Molecule Activators of BRCA1 Expression | MCF7-BRCA1-FFLuc reporter, luminescence, 48 h; response scale: scaled: vehicle 0%, 10 µM genistein 100% | Potency, µM (doses to about 46.1 µM), for inactives: at the highest dose activation, usual class: activators | 1.1% of 380,000 active; further: potency means the concentration at half of the fitted maximal effect; nearly all actives have a fitted effect of over 80% in size
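MCF7-BRCA1-FFLuc cells, 2000/well in phenol-red-free MEM, attached 2 h then treated 48 h at 37 C. Luciferase luminescence read 15 min after reagent; normalized to genistein maximum activation (10microM) and DMSO, concentration-response fitted.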
p53 reactivator – qHTS assay for re-activators of p53 using a Luc reporter | H1299 p53-A138V BP100-luciferase reporter, luminescence, 24 h | Potency, µM (titrated, usually from 92.2 µM), for the others: at the top dose activity change, positive = activation, usual class: activators | 0.063% of 320,000 active | AID 504706, 2011; further: potency means the concentration at half of the fitted maximal effect; % of control where 0% means no effect; nearly all actives have a fitted effect of over 45% in size
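H1299 (p53-null), stable ts p53-A138V + BP100-Luc; 1000 cells/well, Opti-MEM/10% FBS; cpd 4 pt, 1:5; 24 h, 37 deg C, 5% CO2; detection reagent 10 min RT; luminescence.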
ELG1 DNA repair – qHTS screen for small molecules that inhibit ELG1-dependent DNA repair in human embryonic kidney (HEK293T) cells expressing luciferase-tagged ELG1. HEK293T ELG1-luciferase reporter, luminescence, 16 h; DNA damage induced by 5-fluorouridine. 2.3% of 330,000 active. Potency, µM (series often up to 46.1 µM), without a hit: at the top dose activity change, negative = inhibition, hits mostly inhibitors; further: potency means the concentration at half of the fitted maximal effect; on the % scale 0 is the no-effect control and ±100 the full control effect; nearly all actives have a fitted effect of over 55% in size
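DMSO vehicle served as the neutral condition. Each well held 2,000 cells given 5-fluorouridine plus compound; after 16 hr at 37 °C/5% CO2, ONE-Glo was added and luciferase measured 30 min later.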
RORg inh – qHTS for inhibitors of ROR gamma transcriptional activity; 5.4% of 310,000 active; Potency, µM (doses to about 53.6 µM), inactives show at the highest dose activity change, negative = inhibition, usual class: inhibitors; Nuclear receptor ROR-gamma (Mus musculus), P51450; Drosophila S2 Gal4-RORgamma UAS-luciferase reporter, 20 h; further: potency means the concentration at half of the fitted maximal effect; on the % scale 0 is the no-effect control and ±100 the full control effect; nearly all actives have a fitted effect of over 60% in size
Target sequence (P51450 whole entry, looked up, the tested form may be a part): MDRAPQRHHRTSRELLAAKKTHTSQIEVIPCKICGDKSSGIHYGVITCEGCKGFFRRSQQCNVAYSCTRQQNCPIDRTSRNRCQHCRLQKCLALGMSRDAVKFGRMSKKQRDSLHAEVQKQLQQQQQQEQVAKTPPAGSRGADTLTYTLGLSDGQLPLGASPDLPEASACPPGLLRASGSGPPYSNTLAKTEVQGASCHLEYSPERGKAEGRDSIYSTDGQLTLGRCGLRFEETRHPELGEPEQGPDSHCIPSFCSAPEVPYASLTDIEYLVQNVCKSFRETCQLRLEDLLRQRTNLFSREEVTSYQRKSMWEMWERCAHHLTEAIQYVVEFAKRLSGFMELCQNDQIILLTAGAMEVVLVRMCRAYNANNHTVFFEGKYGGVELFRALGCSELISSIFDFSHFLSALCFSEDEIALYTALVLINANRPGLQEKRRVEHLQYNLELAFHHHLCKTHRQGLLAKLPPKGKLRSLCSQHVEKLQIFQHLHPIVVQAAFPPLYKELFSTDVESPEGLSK
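Luciferase reporter read in Schneider cells carrying Gal4-RORγ (mouse) and UAS-Photinus luciferase; cells given compound 1 h before 700 uM copper sulfate induction, then incubated 20 h at ambient temperature.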
The depositor's hits bear a star; u = inconclusive; x = no result given; [ ] = dose if it differs, or a comment. Sampled rows, rich in hits. Any-hit rate of the full collection: about 7.6%. Unless noted, the call rests on the fitted dose curve; in most records, active means well fitted curve in the direction sought with a large enough effect; inconclusive means small, poorly fitted or top-dose-only effect, or another doubt; inactive means no such curve, though single readings can be large; an effect the other way counts as inactive or inconclusive.

SMILES	Gal4-VP16 FLuc	Giardia killer	BRCA1 expr up	p53 reactivator	ELG1 DNA repair	RORg inh
CC(C)C(=O)N1CCC(c2nc(-c3ccc(S(=O)(=O)N4CCN(C)CC4)cc3)no2)CC1	10%	10	-13%	-3%	-8%	-4%
CCOC(=O)C1=C(C)NC(=S)N(C(C)=O)C1c1ccc(OC)c(OC)c1 (configuration not stated)	4%	-25	-21%	-1%	-13%	u
O=c1c2ccccc2[nH]c(=S)n1Cc1ccccc1Cl	5µM*	6	-50%	-4%	18%	3.5µM*
CCOC(=O)CNC(=O)C1Cc2ccccc2CN1S(=O)(=O)c1cccs1 (configuration not stated)	5%	-10	5%	2%	-3%	-10%
CC(C)(C)C(=O)c1sc2nc(-c3cccs3)cc(C(F)(F)F)c2c1N	-9%	2	-4%	-39%	10%	10µM*
COc1nc(NCc2cccnc2)nc(NC2CCCCC2)n1	2%	8	u	16%	u	44%
CCn1ncc(/C=C/C(=O)c2ccccc2)c1C	u	4	11µM*	u	u	-76%
Cc1c(C(=O)NC2CCCCC2C)oc2ccccc12 (configuration not stated)	5.6µM*	-3	34%	-25%	u	11µM*
S=C(NCCc1ccccc1)Nc1nccs1	x	5	u	u	2%	x
Cc1cccc(/C=N/Nc2ccc3ccccc3n2)c1	6.3µM*	u	-77%	-10%	u	2.8µM*
Cc1cc2nc(CSc3ccc(Cl)cc3)cc(=O)n2[nH]1	u	3	11%	0%	u	11µM*
Cc1ccc(NC(=S)NC(=O)C2CC2)cc1Cl	5µM*	21	17%	u	u	3.2µM*
COc1cc(C(=O)N2CCN(S(=O)(=O)c3ccc(C)cc3C)CC2)ccc1OCC(=O)N1CCOCC1	x	-5	13%	0%	2.3µM*	x
Clc1ccc(-c2nc(NCCCN3CCOCC3)c3ccccc3n2)cc1	2%	-20	-62%	-6%	23µM*	8%
CC(C)NS(=O)(=O)c1ccc(NC(=O)C(C)Oc2ccc(C(=O)c3ccccc3)cc2)cc1 (configuration not stated)	7.1µM*	-9	-76%	-8%	u	u
CCN(CC)c1ccc(-c2nnc(SCC(=O)Nc3ccccc3C#N)n2-c2ccccc2)cc1	-25%	-23	-73%	-3%	u	18µM*
CC(=O)NCCc1nc2ccccc2n1Cc1ccc(Cl)cc1	1%	42	0%	-5%	7%	22%
Cc1c(Cl)cccc1NC(=S)N1CCN(Cc2ccc3c(c2)OCO3)CC1	14µM*	-2	-30%	-3%	5%	11µM*
COc1ccccc1N1CCN(Cc2cc(=O)oc3ccccc23)CC1	x	x	18%	x	x	x
CC(OC(=O)c1cc(S(=O)(=O)N2CCOCC2)ccc1F)C(=O)NCc1ccc2c(c1)OCO2 (configuration not stated)	x	8	-9%	-3%	-1%	x
CCC1=NN(C(=O)CCc2ccccc2)C(O)(C(F)(F)F)C1 (configuration not stated)	u	-10	3%	3%	1%	13µM*
Cc1noc(C)c1COc1ccc(C(=O)N2CCN(c3ccccc3F)CC2)cc1	x	-1	-5%	1%	u	x
COc1ccccc1C(=O)Nc1nnc(-c2ccc(F)cc2)s1	23%	-7	14%	u	u	41%
